E-sel TNF inh: TNF alpha driven E-selectin expression inhibition | HUVEC TNFa-induced E-selectin immunofluorescence, high content | 120,000 tested, 0.71% active | inhibition, % at 2 µM;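 active means inhibition above the batch mean plus 3 SD, and confirmed as a hit on visual image review, cut at about 43% in these data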;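 further: 0% = TNF-stimulated DMSO wells and 100% = unstimulated control wells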
VCAM1 TNFa inh: reduces TNF alpha induced VCAM1 expression in HUVEC; HUVEC TNFa-induced VCAM-1 immunofluorescence, high-content imaging; inhibition, % at 2 µM; 95,000 tested, 0.48% active; AID 802;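 active means inhibition above the batch mean plus 3 SD, with images confirmed as a hit by eye, cut at about 37% in these data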;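 further: 0% = TNF-stimulated DMSO wells and 100% = unstimulated control wells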
cytoskel mod: cytoskeleton assembly modification; AID 836; 91,000 tested, 0.18% active; HUVEC TNFa F-actin phalloidin imaging, high content; inhibition, % at 2 µM;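 active means inhibition above the batch mean plus 3 SD and confirmed as a hit by visual image inspection, cut at about 30% in these data, passing the limit was not always enough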
TNFa cytotox: toxic to HUVEC cells under TNF alpha stimulation; AID 848; 93,000 tested, 0.17% active; cell count reduction, % at 2 µM; HUVEC TNFalpha-stimulated, Hoechst cell count, imaging;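 active means cell count reduction exceeding the screen mean by over 5 SD, scaled to untreated wells per plate, cut at about 78% in these data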;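 further: cells counted after 24 h of TNF alpha exposure following the 1 h pretreatment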
Numbers without * were called inactive; ? = inconclusive; . = no result shown. Rows were chosen to be rich in hits. Some 1.1% of all compounds tested hit in one or more screens of this group.

SMILES	E-sel TNF inh	VCAM1 TNFa inh	cytoskel mod	TNFa cytotox
CCOCCCNC(=O)/C(C#N)=C/c1ccc([N+](=O)[O-])o1	-19	.	.	.
CCOc1ccc(OCCOCCNCCOC)cc1	-21	.	.	.
COc1cc(C(=O)N(Cc2ccco2)Cc2cc3ccccc3[nH]c2=O)cc(OC)c1OC	.	-8	35*	44
Cc1ccc(S(=O)(=O)N(C)c2c(C)ccc(S(N)(=O)=O)c2C)cc1	-3	.	.	.
O=C(CCn1c(=O)oc2ccccc21)N1CCN(c2ccccc2F)CC1	.	41	0	80*
COc1ccc(-c2nc(-c3ccc(NC(=O)c4ccc(Br)o4)cc3)no2)cc1OC	.	76*	-7	39
O=C(NC(=S)Nc1ccccc1O)c1ccc(-c2ccc(Cl)cc2)o1	-33	17	-3	-40
CCN(CC)c1ccc2c(Cl)c(Br)c(=O)oc2c1	96*	16	28	-23
O=C1C2CCCN2C(c2ccccc2)N1c1nccs1 (centres undefined)	85*	-8	3	-14
Cc1c(NC(=O)CSc2ncnc3ccccc23)c(=O)n(-c2ccccc2)n1C	5	.	.	.
COc1ccc(S(=O)(=O)Nc2nc3n(n2)C(c2ccc(Cl)cc2)CC(=O)N3)cc1 (centres undefined)	-2	39*	.	2
C=C1C(=O)C=C2CN(C(=O)c3ccccc3)[C@@](Cc3ccc(F)cc3)(C(=O)OC)[C@@H]12	100*	.	.	.
Cc1cc(C)n(C(=O)c2ccc(NC(=O)C3COc4ccccc4O3)cc2)n1 (centres undefined)	-11	98*	?	85*
CN(Cc1ccccc1)C(=O)c1cc(-c2ccc(Br)cc2)on1	100*	.	.	.
Cc1cc(C)c(C(CC(=O)c2cccs2)C(C#N)C#N)c(C)c1 (centres undefined)	35	.	.	.
Cc1ccc2nc(SCC(=O)Nc3cc(C(F)(F)F)ccc3N3CCOCC3)[nH]c2c1	-23	91*	10	54
C/C(CCc1ccccc1)=N\NC(=O)C(=O)Nc1cccc(Cl)c1	6	.	.	.
Cc1ccc(C(=O)c2c(NC(=O)c3ccccc3C)sc(C)c2C)cc1	100*	0	10	-29
CC(=O)c1c(C(C)=O)c(C)n(NC(=O)c2ccccc2O)c1C	2	-4	76*	-16
COc1ccc(Br)cc1C(=O)O	97*	.	.	.
OCCN=C1CCCc2c1[nH]c1ccc(Br)cc21	.	92*	-8	45
COc1ccc2[nH]c(=O)c(CN(C(=O)c3ccncc3)C(C)C)cc2c1	4	95*	48*	-77
O=C1CC(c2cc(Br)ccc2F)c2cc3c(cc2N1)CCC3 (centres undefined)	-5	82*	-40	.
O=C(NNc1nc2ccc(Cl)cc2s1)c1cc(-c2cccs2)nc2ccccc12	-4	.	.	.
CCC(C)Oc1cccc(OCCCCN2C(=O)NC(C)(C)C2=O)c1 (centres undefined)	0	.	100*	.
SMILES	E-sel TNF inh	VCAM1 TNFa inh	cytoskel mod	TNFa cytotox
O=S(=O)(c1cccc(-n2cnnn2)c1)N1CCOCC1	.	?	?	100*
CCOc1ccc(NC(=S)NC(C)c2cccs2)cc1 (centres undefined)	0	.	.	.
CCOC(=O)CC(=O)NC1(Cc2ccc(O)cc2)CCCCC1	7	.	.	.
COC(=O)c1ccccc1NC(=O)c1ccco1	-8	0	0	-11
O=C1c2cccc(OCC(=O)N3CCCc4ccccc43)c2CCN1Cc1ccccc1	56	.	.	.
CCCC1=C(C(=O)OCC)C(c2ccccc2OC)NC(=O)N1 (centres undefined)	-2	22	-2	-20
CCn1c(SCC(=O)Nc2cc(C)on2)nnc1-c1ccccc1	17	?	37*	78
CCOC(=O)c1c(-c2ccccc2)csc1NC(=O)/C(C#N)=C/c1ccc(O)c(OC)c1	-22	.	.	.
CCCC(C(=O)NC1CCCC1)N(CCCN1CCOCC1)C(=O)c1snc(C(N)=O)c1N (centres undefined)	.	78*	-19	38
CNS(=O)(=O)c1cc(OC)c(OC)cc1CC(=O)OC	12	.	.	.
Cc1nc2ncnn2c(C)c1CCC(=O)NCc1ccccc1	62*	14	-15	-26
Cc1ccc(C)c(C(=O)COC(=O)c2cc([N+](=O)[O-])ccc2NCCO)c1	-14	.	.	.
c1ccc(NC2=NCCCCS2)cc1	54*	14	4	2
COC(=O)c1ccccc1N1C(=O)[C@@H]2C(c3ccc(F)cc3)=NO[C@@H]2C1=O	68*	-5	26	-8
O=C(NNC(=O)c1ccc([N+](=O)[O-])o1)c1ccccc1	-22	12	13	-26
CCCS(=O)(=O)N1CCC(C(=O)NCCCOC)CC1	100*	-10	2	-3
Cc1ccc(C(=O)c2cc([N+](=O)[O-])ccc2N2CCOCC2)c(C)c1	10	79*	-41	54
COc1ccc(CNC(=O)c2n[nH]c3ccccc23)cc1OC	-14	.	.	.
O=C(O)c1ccc(-c2ccccc2Cl)o1	-21	.	.	.
COc1ccc(C2C(C(=O)c3ccccc3)N3c4ccccc4C=CC3C2[N+](=O)[O-])cc1 (centres undefined)	-47	.	.	.
NS(=O)(=O)c1ccc(CCNC(=O)CSc2nc3ccccc3c(=O)n2CCC(=O)N2CCCCC2)cc1	-5	.	.	.
CN(C)C(=O)c1ccc(NC(=O)COc2ccc([N+](=O)[O-])cc2)cc1	-2	.	.	.
COc1cccc(CNC(=O)C2CCCN(S(=O)(=O)c3c(C)n[nH]c3C)C2)c1 (centres undefined)	.	-18	17	79*
CCn1cnc2scc(-c3ccccc3)c2c1=O	-21	-9	-7	-10
Cn1nnnc1SCC(=O)Nc1cccc([N+](=O)[O-])c1	76*	.	.	.
Cc1oc2cc3c(C(=O)N4CCCCC4)c(C)oc3cc2c1C(=O)N1CCCCC1	-27	89*	-22	80*
CCCCCCOC(=O)/C=C/c1c(C)[nH]c(=O)[nH]c1=O	74*	11	7	-3
OC1(c2cccc(C(F)(F)F)c2)CCN(c2ncnc3c2[nH]c2ccc(F)cc23)CC1	.	54*	7	-11

From PubChem
